Reference: PubChem BioAssay (NCI)
Compounds without any hit were thinned out: in the full panel of roughly 83,000, 20% have a hit.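 Step 1: grow cells in 96-well plates. Step 2: add test compound at a single concentration. Step 3: incubate 48 h. Step 4: record percent growth.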 Calls of active or inactive are those of the source. How the source made its calls: active means growth percent below 10; inactive means the rest.

How the values were obtained:
Test in all cases: NCI-60 one-dose screen, 48 h (100 = growth as untreated, 0 = no growth, -100 = all killed)
Details in all cases: 10 µM unless noted
HCT-15 colon = system: HCT-15 colon
HT29 colon = system: HT29 colon
SNB-75 CNS = system: SNB-75 CNS
SNB-19 CNS = system: SNB-19 CNS
U251 CNS = system: U251 CNS
PC-3 prostate = system: PC-3 prostate
SK-MEL-5 melanoma = system: SK-MEL-5 melanoma
UACC-62 melanoma = system: UACC-62 melanoma
LOX IMVI melanoma = system: LOX IMVI melanoma
SK-MEL-28 melanoma = system: SK-MEL-28 melanoma

Measured: growth

CCN(CCO)CCNc1ccc(C)c2sc3cc(OC)ccc3c(=O)c12
inactive: HCT-15 colon 41.1% | HT29 colon 33.1% | SNB-75 CNS 70.9% | SNB-19 CNS 67.7% | U251 CNS 54% | PC-3 prostate 71.2% | SK-MEL-5 melanoma 80.6% | UACC-62 melanoma 98.9% | LOX IMVI melanoma 50.7% | SK-MEL-28 melanoma 94.2%

CC([C@H]1CC=C2C3CCC4=C[C@@H](N(C)C)CC[C@]4(C)C3CC[C@@]21C)N(C)C (stereo not given in full)
inactive: SNB-75 CNS 32.4% | SNB-19 CNS 79.7% | U251 CNS 31.5% | PC-3 prostate 42.3% | SK-MEL-5 melanoma 23.6%
active: HCT-15 colon -20.7% | HT29 colon -18.3% | UACC-62 melanoma -58.3% | LOX IMVI melanoma -46.5% | SK-MEL-28 melanoma -33.6%

COc1cc2c(/C=C3\C(=O)Nc4ccc(Br)cc43)c(Cl)n(C)c2cc1C
active: HCT-15 colon 6.8% | HT29 colon 7.9% | SK-MEL-5 melanoma -3% | LOX IMVI melanoma 9.9%
inactive: SNB-75 CNS 31.6% | SNB-19 CNS 24% | U251 CNS 10.2% | PC-3 prostate 11.8% | UACC-62 melanoma 29.7% | SK-MEL-28 melanoma 55.6%

COc1ccc(CN2C(=O)/C(=C\C(=O)c3ccc(OCCN4CCCC4)cc3)c3ccccc32)cc1
inactive: HCT-15 colon 37.3% | SNB-75 CNS 73.2% | SNB-19 CNS 97.1% | U251 CNS 87.3% | PC-3 prostate 84% | SK-MEL-5 melanoma 92.7% | UACC-62 melanoma 88.7% | LOX IMVI melanoma 31.7% | SK-MEL-28 melanoma 103%
active: HT29 colon 9.12%

COC(=O)[C@H](Cc1cn(C)cn1)NC(=O)[C@H](Cc1c[nH]c2ccccc12)NC(=O)Nc1cc(C(F)(F)F)cc(C(F)(F)F)c1
inactive: HCT-15 colon 27.7% [100 µM]
active: HT29 colon -84.2% [100 µM] | SNB-75 CNS -85.5% [100 µM] | SNB-19 CNS -91% [100 µM] | U251 CNS -89.5% [100 µM] | PC-3 prostate -89.4% [100 µM] | SK-MEL-5 melanoma -51.3% [100 µM] | UACC-62 melanoma -92.9% [100 µM] | LOX IMVI melanoma -83.5% [100 µM] | SK-MEL-28 melanoma -80.3% [100 µM]

O=S(=O)(O)c1ccc2c(c1)Sc1cc(S(=O)(=O)O)ccc1O2
inactive: HCT-15 colon 113% | HT29 colon 106% | SNB-75 CNS 93.2% | SNB-19 CNS 103% | U251 CNS 102% | PC-3 prostate 99.2% | SK-MEL-5 melanoma 112% | UACC-62 melanoma 96% | LOX IMVI melanoma 99.7% | SK-MEL-28 melanoma 106%

COc1ccc(-c2nc(SCC(C)C)nc(Nc3ccc([N+](=O)[O-])cc3)c2C#N)cc1
inactive: HCT-15 colon 101% | HT29 colon 97.1% | SNB-75 CNS 88.1% | SNB-19 CNS 88.4% | U251 CNS 80.9% | PC-3 prostate 92.6% | SK-MEL-5 melanoma 96.3% | UACC-62 melanoma 99% | LOX IMVI melanoma 91.7% | SK-MEL-28 melanoma 107%

CCCNC(=O)Oc1ccc(/C(=C(/C)Cc2ccc(OC)cc2)c2ccc(OCCN3CCCCC3)cc2)cc1
inactive: HCT-15 colon 50.2% | HT29 colon 28.9% | SNB-75 CNS 63.6% | SNB-19 CNS 94.1% | U251 CNS 69.9% | PC-3 prostate 77% | SK-MEL-5 melanoma 78.2% | UACC-62 melanoma 97.5% | LOX IMVI melanoma 84.8% | SK-MEL-28 melanoma 100%

CC([C@H]1CCC2C3CCC4C[C@@H](N)CC[C@]4(C)C3CC[C@@]21C)N(C)C (stereo not given in full)
active: HCT-15 colon 3.11% | SK-MEL-5 melanoma -47.8% | SK-MEL-28 melanoma -26.6%
inactive: HT29 colon 15.1% | SNB-75 CNS 55.8% | SNB-19 CNS 98.7% | U251 CNS 65.9% | PC-3 prostate 64.5% | UACC-62 melanoma 50.9% | LOX IMVI melanoma 17.5%

COC(c1ccccc1)C(Br)C(=O)c1ccccc1 (stereo not given)
inactive: HCT-15 colon 90.7% | HT29 colon 106% | SNB-75 CNS 86.5% | SNB-19 CNS 96.3% | U251 CNS 95.1% | PC-3 prostate 91.3% | SK-MEL-5 melanoma 94.1% | UACC-62 melanoma 84.9% | LOX IMVI melanoma 97.8% | SK-MEL-28 melanoma 102%

NC(N)=N/N=C/c1cccc(Br)c1
inactive: HCT-15 colon 105% | HT29 colon 103% | SNB-75 CNS 92.3% | SNB-19 CNS 101% | U251 CNS 110% | PC-3 prostate 90.1% | SK-MEL-5 melanoma 84.7% | UACC-62 melanoma 107% | LOX IMVI melanoma 89.6% | SK-MEL-28 melanoma 112%

COc1ccc(-c2nc(SCC(C)C)nc(Nc3ccc(C(=O)O)cc3)c2C#N)cc1
inactive: HCT-15 colon 33% | HT29 colon 94.7% | SNB-75 CNS 88.6% | SNB-19 CNS 98.1% | U251 CNS 94.8% | PC-3 prostate 82.3% | SK-MEL-5 melanoma 63.3% | UACC-62 melanoma 99.3% | LOX IMVI melanoma 88% | SK-MEL-28 melanoma 25.5%

O=C(N/N=C\c1ccc(-c2ccc(Br)cc2)o1)c1cc2oc(-c3cccc(C(F)(F)F)c3)cc2[nH]1
inactive: HCT-15 colon 84.5% | HT29 colon 110% | SNB-75 CNS 72.3% | SNB-19 CNS 97.9% | U251 CNS 84.1% | PC-3 prostate 102% | SK-MEL-5 melanoma 102% | UACC-62 melanoma 108% | LOX IMVI melanoma 86% | SK-MEL-28 melanoma 81.5%

O=C1/C(=C\c2cn(-c3nc(N4CCOCC4)nc(N4CCOCC4)n3)c3ccccc23)c2ccccc2N1c1c(Cl)cccc1Cl
inactive: HCT-15 colon 64.5% | HT29 colon 73.9% | SNB-19 CNS 69.6% | U251 CNS 53.5% | PC-3 prostate 24.3% | SK-MEL-5 melanoma 83% | UACC-62 melanoma 46.6% | LOX IMVI melanoma 69.8% | SK-MEL-28 melanoma 77.2%
active: SNB-75 CNS 0.936%

Cc1ccccc1-n1c(C)nc2cc(NC(=O)c3ccc(Cl)cc3)ccc2c1=O
inactive: HCT-15 colon 63.7% | HT29 colon 62.9% | SNB-75 CNS 103% | SNB-19 CNS 75.9% | U251 CNS 77.6% | PC-3 prostate 61.2% | UACC-62 melanoma 42.2% | LOX IMVI melanoma 69.4% | SK-MEL-28 melanoma 79.5%
active: SK-MEL-5 melanoma 0.858%

CC(=O)Nc1ccc(S(=O)(=O)Cl)cc1
inactive: HCT-15 colon 110% | HT29 colon 106% | SNB-75 CNS 94% | SNB-19 CNS 110% | U251 CNS 95.6% | PC-3 prostate 99.8% | SK-MEL-5 melanoma 98.3% | UACC-62 melanoma 97.9% | LOX IMVI melanoma 94.8% | SK-MEL-28 melanoma 117%

O=C1C(Cl)=C(Nc2ccc(Nc3ccccc3)c(NC3=C(Cl)C(=O)c4ccccc4C3=O)c2)C(=O)c2ccccc21
inactive: HCT-15 colon 56.2% | HT29 colon 66.4% | SNB-75 CNS 81.3% | SNB-19 CNS 52.3% | U251 CNS 33.5% | PC-3 prostate 48% | SK-MEL-5 melanoma 90.9% | UACC-62 melanoma 39.4% | LOX IMVI melanoma 63.3% | SK-MEL-28 melanoma 113%

CCCCN(CCCC)CCCNc1c2c(nc3ccc(Cl)cc13)CCCC2
inactive: HCT-15 colon 74.2% | HT29 colon 45.7% | SNB-75 CNS 88.4% | SNB-19 CNS 102% | U251 CNS 101% | PC-3 prostate 95.5% | SK-MEL-5 melanoma 106% | UACC-62 melanoma 108% | LOX IMVI melanoma 90.4% | SK-MEL-28 melanoma 108%

O=S(=O)(Cc1cccc2c(CS(=O)(=O)c3ccc(Cl)cc3)cccc12)c1ccc(Cl)cc1
inactive: HCT-15 colon 92.8% | HT29 colon 93.7% | SNB-75 CNS 88.1% | SNB-19 CNS 104% | U251 CNS 104% | PC-3 prostate 92% | SK-MEL-5 melanoma 92.3% | UACC-62 melanoma 98.3% | LOX IMVI melanoma 94.1% | SK-MEL-28 melanoma 107%

O=C(Nc1ccc(-n2cc(-c3ccncc3)c(-c3ccc(Cl)c(O)c3)n2)cc1)c1cc(C(F)(F)F)cc(C(F)(F)F)c1
inactive: HCT-15 colon 27.8% | HT29 colon 11.1% | SNB-75 CNS 12.2% | SNB-19 CNS 72.5% | U251 CNS 54.3% | PC-3 prostate 72.1% | SK-MEL-5 melanoma 55.8% | UACC-62 melanoma 68.5% | LOX IMVI melanoma 53.1% | SK-MEL-28 melanoma 45.9%

CCC(C)[C@H](NC(=O)Nc1cc(C(F)(F)F)cc(C(F)(F)F)c1)C(=O)N[C@@H](Cc1cn(C)cn1)C(=O)OC (stereo not given in full)
active: HCT-15 colon -83.2% [100 µM] | HT29 colon -83.6% [100 µM] | SNB-75 CNS -100% [100 µM] | SNB-19 CNS -98.5% [100 µM] | U251 CNS -98% [100 µM] | PC-3 prostate -93.7% [100 µM] | SK-MEL-5 melanoma -97.9% [100 µM] | UACC-62 melanoma -98.8% [100 µM] | LOX IMVI melanoma -81.2% [100 µM] | SK-MEL-28 melanoma -95.3% [100 µM]

CCCCCCNC(=O)Oc1ccc(/C(=C(/C)Cc2ccc(OC)cc2)c2ccc(OCCN(C)C)cc2)cc1
active: HCT-15 colon 1.78% | HT29 colon -7.26% | SK-MEL-5 melanoma -49.6% | LOX IMVI melanoma -15.9%
inactive: SNB-75 CNS 50.5% | SNB-19 CNS 78.8% | U251 CNS 23.4% | PC-3 prostate 56.3% | UACC-62 melanoma 40.5% | SK-MEL-28 melanoma 68.6%

N=C(N)N=Nc1ccc(NN=C(N)N)c2ccccc12
inactive: HCT-15 colon 110% | HT29 colon 99.3% | SNB-75 CNS 73.1% | SNB-19 CNS 51.7% | U251 CNS 35.5% | PC-3 prostate 87.8% | SK-MEL-5 melanoma 138% | UACC-62 melanoma 102% | LOX IMVI melanoma 103% | SK-MEL-28 melanoma 113%

O=C(NCCO)C(F)(F)F
inactive: HCT-15 colon 96.9% | HT29 colon 104% | SNB-75 CNS 101% | SNB-19 CNS 94.6% | U251 CNS 97.1% | PC-3 prostate 103% | SK-MEL-5 melanoma 115% | UACC-62 melanoma 102% | LOX IMVI melanoma 103% | SK-MEL-28 melanoma 111%

CCC(C)(C)c1ccc(OCCCCCCN2CCNCC2)cc1
active: HCT-15 colon -36.1% | HT29 colon 8.87% | LOX IMVI melanoma -47.1%
inactive: SNB-75 CNS 60.5% | SNB-19 CNS 68.6% | U251 CNS 18.8% | PC-3 prostate 64.3% | SK-MEL-5 melanoma 34.2% | UACC-62 melanoma 85.6% | SK-MEL-28 melanoma 74.2%

COc1cccc2c1nc1cccc(OC)c1[n+]2[O-]
inactive: HCT-15 colon 47.4% | HT29 colon 53.9% | SNB-75 CNS 58.3% | SNB-19 CNS 46.9% | U251 CNS 46.6% | PC-3 prostate 73.2% | SK-MEL-5 melanoma 62% | UACC-62 melanoma 39.6% | LOX IMVI melanoma 31.9% | SK-MEL-28 melanoma 103%
